Screens as filed in PubChem BioAssay.
ALDH1A1 block – ALDH1A1 (human) enzyme inhibition; Purified ALDH1A1, NADH fluorescence, propionaldehyde substrate; Potency, µM (series often up to 75.3 µM), for inactives: at the highest dose activity, negative = inhibition, hits mostly inhibitors; actives 7.3% (n = 220,000); AID 1030; active means well fitted inhibition curve with a large enough effect, not every such curve was filed as active; inconclusive means small, poorly fitted or top-dose-only effect, or another doubt; inactive means no such curve, though single readings can be large or run the other way;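 further: potency means the concentration at half of the fitted maximal effect; plate controls were no enzyme wells and a reference inhibitor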
PNC assembly inh – blocks assembly of the perinucleolar compartment. PC3M PTB-GFP, PNC prevalence imaging, 16 h; hits give low values. activity change (PNC), negative = inhibition, % at 10 µM. actives 3.1% (n = 140,000). AID 2417;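 active means readout at or below -70, meaning at least 70% loss of cells showing the perinucleolar compartment, a nuclear body marking cancer cells; inconclusive means readout between -30 and a set limit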;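 further: plate controls were DMSO wells for no effect and camptothecin positive control wells for full effect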
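PC3M cells stably expressing PTB-GFP, 750–1000 cells/well, treated 16 h at 37 °C with compound (23 nl of library stock), in duplicate. After paraformaldehyde fixation and Hoechst stain, imaged at 20x; PNC prevalence scored by image analysis.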
IMPase Li inh – cell-permeable IMPase inhibitors with lithium potentiation; CHO-M1 cells, IP1 TR-FRET (IP-One), carbachol + lithium; Potency, µM (top dose mostly 59.4 µM), for the others: at the top dose activity, negative = IMPase inhibition, usual class: inhibitors; actives 0.35% (n = 210,000); AID 1457;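 further: IP1 builds up when IMPase is blocked and the TR-FRET signal falls; potency means the concentration at half of the fitted maximal effect; plate controls were basal vehicle for no effect and high inhibitor control for full effect; nearly all actives have a fitted effect of over 50% in size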
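Readout is a homogeneous TR-FRET IP1 immunoassay (Ex 320, Em 665 and 620), where raised cytosolic IP1 lowers signal. Cells were CHO-M1 treated 30 min at 37C with test compounds plus a little lithium; AC50 values came from Hill-equation fitting.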
ALOX12 inhib – 12-hLO (ALOX12) enzyme inhibition. P18054. AID 1452. Potency, µM (titrated, usually from 57.1 µM), inactives show at the top dose activity change, negative = inhibition, usual class: inhibitors. purified 12-hLO, xylenol orange hydroperoxide absorbance. actives 0.12% (n = 150,000); further: potency means the concentration at half of the fitted maximal effect; nearly all actives have a fitted effect of over 55% in size
Target sequence (P18054 whole entry, looked up): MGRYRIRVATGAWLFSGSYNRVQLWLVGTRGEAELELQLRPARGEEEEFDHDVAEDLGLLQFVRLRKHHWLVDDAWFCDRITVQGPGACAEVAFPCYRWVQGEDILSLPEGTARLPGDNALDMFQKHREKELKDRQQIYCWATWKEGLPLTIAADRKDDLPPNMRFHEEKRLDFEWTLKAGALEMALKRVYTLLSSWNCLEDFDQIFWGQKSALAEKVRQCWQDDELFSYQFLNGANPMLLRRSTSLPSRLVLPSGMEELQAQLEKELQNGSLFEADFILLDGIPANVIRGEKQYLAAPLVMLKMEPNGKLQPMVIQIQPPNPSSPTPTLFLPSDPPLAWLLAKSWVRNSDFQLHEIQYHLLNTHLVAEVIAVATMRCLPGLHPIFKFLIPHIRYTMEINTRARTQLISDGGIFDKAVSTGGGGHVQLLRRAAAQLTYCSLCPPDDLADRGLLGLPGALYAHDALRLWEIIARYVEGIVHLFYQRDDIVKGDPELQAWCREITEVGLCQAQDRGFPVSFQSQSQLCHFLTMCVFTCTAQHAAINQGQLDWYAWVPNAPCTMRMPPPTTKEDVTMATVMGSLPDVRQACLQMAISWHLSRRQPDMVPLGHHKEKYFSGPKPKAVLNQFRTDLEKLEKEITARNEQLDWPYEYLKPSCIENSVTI
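Hydroperoxide output read as Fe(III)-xylenol orange absorbance, 573-to-405 nm ratio, after 30 min reaction with 40 uM arachidonic acid. Enzyme: 150 nM purified human 12hLO, 15 min compound preincubation; 25 mM Hepes pH 7.0, room temperature.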
IMPase inh – cell-permeable inhibitors of inositol monophosphatase (IMPase); 120,000 tested, under 10 active; inhibition (IP1 accumulation), % at 46.1 µM; CHO-M1 cells, IP1 accumulation, HTRF TR-FRET ratio; AID 901; active means well fitted curve in the direction sought with a large enough effect in the signal ratio, not every such curve was filed as active; inconclusive means small, poorly fitted or top-dose-only effect, or a change in a side signal; inactive means no such curve, though single readings can be large or run the other way; the % refers to the signal ratio;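 further: cells stimulated with carbachol in lithium chloride buffer; plate controls were DMSO basal wells for no effect and reference inhibitor wells for full effect; higher means more IMPase inhibition seen as more IP1 and lower FRET ratio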
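CHO-M1, 2000 cells/well, cultured 16–30 h; cpd up to 46 uM; carbachol (50 uM solution, stimulation buffer w/ 50 mM LiCl, pH 7.4), 30 min 37C; IP-One TR-FRET, 10 min RT; Ex 320/Em 665, 620; Hill-fit AC50.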
HPGD inh – HPGD (human) dehydrogenase inhibition; P15428; purified HPGD, NADH fluorescence kinetic, PGE2 substrate; Potency, µM, for inactives: at the top dose activity change, negative = inhibition, usual class: inhibitors; actives 4.3% (n = 150,000); active means well fitted inhibition curve with a large enough effect, not every such curve was filed as active; inconclusive means small, poorly fitted or top-dose-only effect, or another doubt; inactive means no such curve, though single readings can be large or run the other way; further: potency means the concentration at half of the fitted maximal effect
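20 nM HPGD preincubated 15 min at room temperature with compound in 50 mM Tris-HCl pH 8, 0.01% Tween 20. Started with 1 mM NAD+ and 30 uM prostaglandin E2; NADH fluorescence (360/450 nm) read 5 times over 30-s intervals, last minus first.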
Numbers without * were called inactive; ? = inconclusive; / = no result shown; [ ] = dose if it differs, or a comment. In the library only some 11% were active in any assay of this set; here they are far more common. Unless noted, the call rests on the fitted dose curve; in most records, active means well fitted curve in the direction sought with a large enough effect; inconclusive means small, poorly fitted or top-dose-only effect, or another doubt; inactive means no such curve, though single readings can be large; an effect the other way counts as inactive or inconclusive. Unless noted, on the % scale 0 is the no-effect control and ±100 the full control effect.

SMILES | ALDH1A1 block | PNC assembly inh | IMPase Li inh | ALOX12 inhib | IMPase inh | HPGD inh
CC(=O)OC[C@H]1O[C@@H](O/N=C(\C)CCN2CCc3nc(-c4ccccc4)c(-c4ccccc4)cc3C2)[C@H](OC(C)=O)[C@@H](OC(C)=O)[C@H]1OC(C)=O | -1%[13.5 µM] | / | / | / | / | /
CCOC(=O)N1CCC(NC(=O)CCN2C(=O)C3C4C=CC(C4)C3C2=O)CC1 (stereo not given) | -12% | -101* | 11%[38.3 µM] | -3% | -3 | -7%
COc1cccc(NC(=O)CCN2CCN(CCO)CC2)c1 | / | / | / | / | -2 | /
O=C(O)c1ccccc1/C=N/Nc1ccc(S(=O)(=O)N2CCCC2)cc1[N+](=O)[O-] | 13µM* | / | / | / | / | /
CCOc1ccccc1NC(=S)N1CCN(c2nc(-c3ccc(F)cc3)cs2)CC1 | 0% | / | 1% | / | / | /
Cc1ccc2oc(-c3cc(NC(=O)CC(C)C)ccc3Cl)nc2c1 | / | / | / | / | -1 | /
CCS(=O)(=O)n1nc(-c2ccco2)nc1SC | 22µM* | -7 | -13%[38.3 µM] | 0% | ? | 8.9µM*
Cc1cc(C)n(-c2ccc(C(=O)NC(C)C)cc2)n1 | -6% | -2 | -2%[38.3 µM] | -6% | 5 | 20µM*
Cn1c(C(=O)NCCOc2ccccc2Cl)cc(=O)n(C)c1=O | -4% | / | -1% | / | / | /
O=C(NN1C(=O)C2C3C=CC(O3)C2C1=O)c1cccc(O)c1 (stereo not given) | 20µM* | -29 | 6% | -1% | -4 | -3%
CC(=O)C(C(C)=O)C1(O)C(=O)c2ccccc2C1=O | 1.6µM* | 25 | 5% | ? | / | 7%
O=C(CNC(=O)c1cccs1)NCC(=O)OCc1ccccc1Cl | 8% | -83* | 4%[38.3 µM] | -4% | 3 | -11%
CCC(=O)NC(=S)NNC(=O)c1ccc(OC)cc1 | 40µM* | ? | -9%[38.3 µM] | -26% | 9 | -29%
S=C(NCc1ccc(Cl)cc1)Nc1ccccc1 | -6% | -2 | -10% | ? | / | 18µM*
O=C(Nc1ccccc1OC(=O)c1ccc(Cl)cc1)c1ccc(Cl)cc1 | 11% | -94* | -2% | 0% | -4 | -10%
Cc1cccc(C)c1NS(=O)(=O)c1ccc(NS(=O)(=O)c2ccc3c(c2)OCCO3)cc1 | / | / | / | / | -1 | /
O=[N+]([O-])c1ccc(Nc2nc3ccccc3s2)cc1 | 1.4µM* | / | 0% | -23%[11.4 µM] | / | -29%
O=[N+]([O-])c1cc(-c2nnc(N3CCOCC3)c3ccccc23)ccc1N1CCOCC1 | 10µM* | / | 13% | / | / | /
O=C(CSc1nc2ccc(Cl)cc2[nH]1)N1CCN(C(=O)c2ccco2)CC1 | 22µM* | ? | -5% | -7% | 3 | -2%
Oc1oc(-c2ccco2)nc1C=Nc1cccc(Cl)c1 | -11% | ? | 14%[38.3 µM] | -9% | 8 | -2%
COc1cccc(NC(=S)N(CCc2ccc(OC)c(OC)c2)Cc2ccccn2)c1 | ? | / | 11% | / | / | /
CCOc1ccc(NC(=O)C(C)Oc2ccccc2C(=O)Nc2cccc(Cl)c2Cl)cc1 (stereo not given) | -4% | -110* | 14%[38.3 µM] | -11% | 3 | 0%
Cc1ccc(CSc2nnc(-c3ccc(S(=O)(=O)N4CCCC4)cc3)o2)cc1 | 2% | -92* | -14%[38.3 µM] | -1% | -1 | -7%
O=C(/C=C/c1cccc(Cl)c1)c1nc2ccccc2[nH]1 | 2.2µM* | 39 | 17%[38.3 µM] | 1% | 9 | ?
O=C(CN1CCCC1)Nc1ccccc1C(=O)c1ccccc1 | 14% | / | / | / | / | /
SMILES | ALDH1A1 block | PNC assembly inh | IMPase Li inh | ALOX12 inhib | IMPase inh | HPGD inh
COc1ccc(Oc2ccc(N/C=C3/CCCC3=O)cc2)cc1 | ? | 55 | 7% | 0% | / | -18%
CCN(CCCNC(=O)CN1C(=O)COc2ccccc21)c1ccccc1 | -5% | 11 | 18%[38.3 µM] | -3% | 5 | 1%
CC(=O)Nc1ccc(OCC(O)CN2CCN(c3ccc(Cl)cc3)CC2)cc1 (stereo not given) | 3% | -100* | 9% | 2% | 14 | -4%
CC1(C(=O)O)Cc2ccccc2C(=O)O1 (stereo not given) | -5% | -101* | -4%[38.3 µM] | 13% | 2 | -15%
COc1ccc(/C=C2\CN(Cc3ccccc3)C/C(=C\c3ccc(OC)cc3)C2=O)cc1 | 16µM* | 45 | 7% | -22% | / | -14%
O=C(NCc1ccccc1)c1csc2c1CCCC2 | -4% | / | -4% | / | / | /
O=C(O)C(Cc1c[nH]c2ccccc12)N1C(=O)c2ccccc2C1=O (stereo not given) | 10% | / | / | / | / | /
Cc1ccc2oc3c(c(=O)c2c1)C(c1cccc(Cl)c1)N(CCCN1CCOCC1)C3=O (stereo not given) | 13µM* | ? | 23%[38.3 µM] | -7% | 0 | 0%
O=C1c2oc3ccccc3c(=O)c2C(c2ccccc2F)N1Cc1ccc2c(c1)OCO2 (stereo not given) | / | / | / | / | -5 | /
CC(C)CCNC(=O)c1csc2c1CCCCC2 | -6% | / | 1% | / | / | /
C/C(=N\O)C(=O)C(CN1CCCCC1)CN1CCCCC1 | 1.6µM* | ? | 23%[38.3 µM] | -3% | -2 | ?
CCOC(=O)c1cc(NC(=O)Nc2ccccc2OC)c(C)nc1C | 3% | -81* | 4%[38.3 µM] | 2% | 4 | -3%
CCOc1ccc2nc(NC(=O)CS(=O)(=O)c3ccccc3)sc2c1 | -4% | 14 | 28%[38.3 µM] | -2% | 6 | -25%
NC(N)=N[C@@H]1C(O)[C@H](N=C(N)N)[C@@H](O)C(O)[C@H]1O (stereo not given in full) | 8%[13.5 µM] | / | -2% | 4%[11.4 µM] | / | -10%
CCOC(=O)c1nn(-c2ccc(Cl)cc2)c2nnc(Cc3ccc(C)cc3)c(=O)n12 | ? | -109* | 2% | 2% | / | -3%
CNC(=O)[C@@H]1O[C@@H](n2cnc3c(N)ncnc32)[C@@H](O)[C@H]1O | / | / | / | 1% | -9 | /
COc1cc(NS(=O)(=O)c2ccc(F)cc2)c(OC)cc1NC(C)=O | 7.9µM* | 14 | 2%[38.3 µM] | -6% | 5 | -13%
CCCCn1c(=O)[nH]c(=O)c2c1nc(-c1ccccc1F)n2Cc1ccccc1 | ? | / | 12% | / | / | /
Cc1oc2c(cc(NS(=O)(=O)c3ccc(F)cc3)c3ccccc32)c1C(=O)OCc1ccccc1 | / | / | / | / | -4 | /
COCCNC(=O)CSc1nc(-c2cc(OC)c(OC)c(OC)c2)[nH]c1-c1ccc(Cl)cc1 | / | / | / | / | -4 | /
O=c1cc(-c2ccc(O)cc2)oc2cc(O[C@H]3OC(CO)C(O)C(O)C3O)cc(O)c12 (stereo not given in full) | -1% | / | 0% | -1% | / | -8%
NNc1nc(-c2ccccc2)cc(-c2ccccc2O)n1 | 6% | -106* | 1%[38.3 µM] | -6% | 1 | -14%
COc1ccc(Cn2nnnc2C(C(C)C)N2CCN(c3ccccc3OC)CC2)cc1 (stereo not given) | 18µM* | 35 | 27%[38.3 µM] | -14% | 4 | -8%
CC(C)[C@@H](CC(=O)N[C@@H]1CCCC[C@H]1C(=O)N[C@H](CC(=O)N[C@@H](CCC(=O)O)CC(=O)O)Cc1ccccc1)NC(=O)C[C@H](Cc1c[nH]c2ccccc12)NC(=O)[C@@H]1CCCC[C@H]1N | ? | / | 3% | 0% | / | -1%
